Active and inactive are the calls of the source. Rule for the calls: active = hit-call score of the fitted dose curve at least 0.9, where 1 is the maximum; inactive = score below 0.9.

CCAAT/enhancer-binding protein beta (Homo sapiens), sequence (P17676 whole entry, looked up): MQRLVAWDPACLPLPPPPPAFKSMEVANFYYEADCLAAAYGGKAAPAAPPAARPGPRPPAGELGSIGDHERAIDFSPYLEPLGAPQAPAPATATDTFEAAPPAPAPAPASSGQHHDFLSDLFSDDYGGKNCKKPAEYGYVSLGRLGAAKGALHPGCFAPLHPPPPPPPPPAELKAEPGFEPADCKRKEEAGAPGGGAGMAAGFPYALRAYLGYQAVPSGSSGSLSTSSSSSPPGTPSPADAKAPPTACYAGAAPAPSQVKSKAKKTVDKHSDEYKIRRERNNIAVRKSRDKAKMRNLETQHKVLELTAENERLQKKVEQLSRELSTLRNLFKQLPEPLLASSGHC

Tested on in one assay: not listed separately
The assay is described as follows: ATG_CRE_CIS: Attagene CIS-FACTORIAL HepG2 Assay for human cAMP Responsive Element (CRE) binding protein 3 (AID 2282926). The conditions noted are these: HepG2 CRE cis-reporter, Attagene multiplexed mRNA; actives raise or lower the signal. In outline:
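Assay format: transient reporter transfection of HepG2, 24 h treatment, total RNA isolation with DNase I step. Reporter abundance read by fluorescence after PCR and capillary separation; DMSO-normalised gain or loss fitting.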
Regarding `Cc1cn([C@H]2C=C[C@@H](CO)O2)c(=O)[nH]c1=O`, the call was inactive.
The same measure, in the same setting: to `CCCCc1nc2cccnc2n1Cc1ccc(-c2ccccc2-c2nnn[nH]2)cc1` belongs “inactive”.
Still for that read-out and setting: as for `O=C1O[C@H]([C@H](O)CO)C(O)=C1O`, the entry is “inactive”.

Another assay concerns the target CCAAT/enhancer-binding protein beta (Homo sapiens) (UniProt P17676). As to the kind of experiment: ATG_C_EBP_CIS: Attagene CIS-FACTORIAL HepG2 Assay for human CCAAT/Enhancer Binding Protein (C/EBP) beta (AID 2282927). The conditions noted are these: HepG2 Attagene cis-factorial transcription factor reporter; actives raise or lower the signal. An outline of the steps:
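Endogenous transcription factor activity in human liver HepG2 cells is inferred from induction of a CEBPB-linked reporter mRNA. Exposure lasts 24 h; activity is fitted in both directions relative to DMSO.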
For `Cc1cc(Cc2ccc(N)c(C)c2)ccc1N`, the outcome was inactive.
`O=C1OC(c2ccc(O)cc2)(c2ccc(O)cc2)c2ccccc21`: the AC50 (as a rule, the concentration at which the activity in the assay is half-maximal) is 184 µM (active).
As to `CC(C)(C)c1ccccc1`, the outcome was inactive.
Still for that read-out and setting: as for `CCCCCCCCCCCCCCCCO`, the entry is “inactive”.
The same measure, in the same setting: to `COC(=O)CCC(=O)OC` belongs “inactive”.
The same measure, in the same setting: to `CC(=O)CC(c1ccccc1)c1c(O)c2ccccc2oc1=O` (stereo unspecified) belongs “inactive”; to `CC(C)c1cccc(C(C)C)c1`, “inactive”; to `CC(C)(O)c1ccc(CNC(=O)c2cccnc2Oc2ccc(F)cc2)cc1`, “inactive”.
As for `NCCOCCOCCN`, the result was inactive.
The same measure, in the same setting: as for `C/C=C/c1ccc(OC)cc1`, the entry is “inactive”.
Take `Oc1ccccc1O`: the outcome was inactive.
On to `CCc1cc(C2=C(C(=O)O)N(c3ccccc3C(F)(F)F)S(=O)(=O)c3ccccc32)cc2c1OCO2`, for which the result was inactive.
Still for that read-out and setting: to `CCCCCCCC(=O)OC` belongs “inactive”; to `O=C(NS(=O)(=O)/C=C/c1cccs1)c1ccc(F)cc1Br`, “inactive”; to `CCCCC(CC)COC(=O)CCCCCCCC(=O)OCC(CC)CCCC` (stereo unspecified), “inactive”.
Same read-out and setting: to `S=c1[nH]c2ccccc2s1` belongs “inactive”.
Still for that read-out and setting: as for `CC(C)c1cccc(C(C)C)c1NC(=O)NS(=O)(=O)c1cc(C(C)(C)O)co1`, the entry is “inactive”.
Regarding `O=C(O)c1cccnc1`, the result was inactive.
For the compound `NC(=Nc1ccccc1)Nc1ccccc1`, the outcome was inactive.
On the same count and under the same terms, as for `CC(=O)[C@@]1(O)CC[C@H]2[C@@H]3CCC4=CC(=O)CC[C@]4(C)[C@H]3CC[C@@]21C`, the entry is “inactive”.
Still for that read-out and setting: as for `Oc1ccc(O)cc1`, the entry is “inactive”.
Same read-out and setting: to `O=Cc1ccccc1C=O` belongs “inactive”.
`COC(=O)CCCC(=O)OC`: the result was inactive.
On the same count and under the same terms, as for `O=C(O)CN(CC(=O)O)CC(=O)O`, the entry is “inactive”; as for `C=CCc1ccc(OC)c(OC)c1`, “inactive”; as for `O=[Si]=O`, “inactive”.
Same read-out and setting: as for `Cc1cn([C@H]2C=C[C@@H](CO)O2)c(=O)[nH]c1=O`, the entry is “inactive”; as for `CCCCc1nc2cccnc2n1Cc1ccc(-c2ccccc2-c2nnn[nH]2)cc1`, “inactive”; as for `O=C1O[C@H]([C@H](O)CO)C(O)=C1O`, “inactive”.

Tested on in another assay: not listed separately
The assay is described as follows: ATG_CMV_CIS: Attagene CIS-FACTORIAL HepG2 Assay for human CMV (Internal Marker) (AID 2282928).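 Note: endpoint acts as a background internal control marker rather than a target.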 The conditions noted are these: HepG2 CMV promoter reporter, transcription factor profiling; actives raise or lower the signal. An outline of the steps:
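Bidirectional fits against DMSO are applied to reporter mRNA, read by RT-PCR with capillary electrophoresis, from HepG2 cells exposed 24 h. The endpoint serves as an internal CMV background marker within the cis-factorial reporter panel.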
As to `Cc1cc(Cc2ccc(N)c(C)c2)ccc1N`, the compound was classed as inactive.
In the case of `O=C1OC(c2ccc(O)cc2)(c2ccc(O)cc2)c2ccccc21`, the AC50 is 177 µM (active).
Consider `CC(C)(C)c1ccccc1`, for which the outcome was inactive.
As for `CCCCCCCCCCCCCCCCO`, the compound was called inactive.
The same measure, in the same setting: as for `COC(=O)CCC(=O)OC`, the entry is “inactive”.
With `CC(=O)CC(c1ccccc1)c1c(O)c2ccccc2oc1=O` (stereo unspecified), the outcome was inactive.
Same read-out and setting: as for `CC(C)c1cccc(C(C)C)c1`, the entry is “inactive”.
On to `CC(C)(O)c1ccc(CNC(=O)c2cccnc2Oc2ccc(F)cc2)cc1`, for which the call was inactive.
Still for that read-out and setting: to `NCCOCCOCCN` belongs “inactive”.
On the same count and under the same terms, to `C/C=C/c1ccc(OC)cc1` belongs “inactive”.
With `Oc1ccccc1O`, the AC50 was 25 µM (active).
Consider `CCc1cc(C2=C(C(=O)O)N(c3ccccc3C(F)(F)F)S(=O)(=O)c3ccccc32)cc2c1OCO2`, for which the result was inactive.
In the case of `CCCCCCCC(=O)OC`, the outcome was inactive.
The same measure, in the same setting: as for `O=C(NS(=O)(=O)/C=C/c1cccs1)c1ccc(F)cc1Br`, the entry is “inactive”; as for `CCCCC(CC)COC(=O)CCCCCCCC(=O)OCC(CC)CCCC` (stereo unspecified), “inactive”.
`S=c1[nH]c2ccccc2s1`: the AC50 was 100 µM (active).
With `CC(C)c1cccc(C(C)C)c1NC(=O)NS(=O)(=O)c1cc(C(C)(C)O)co1`, the call was inactive.
On the same count and under the same terms, to `O=C(O)c1cccnc1` belongs “inactive”; to `NC(=Nc1ccccc1)Nc1ccccc1`, “inactive”; to `CC(=O)[C@@]1(O)CC[C@H]2[C@@H]3CCC4=CC(=O)CC[C@]4(C)[C@H]3CC[C@@]21C`, “inactive”.
On the same count and under the same terms, to `Oc1ccc(O)cc1` belongs “inactive”; to `O=Cc1ccccc1C=O`, “inactive”; to `COC(=O)CCCC(=O)OC`, “inactive”.
Same read-out and setting: as for `O=C(O)CN(CC(=O)O)CC(=O)O`, the entry is “inactive”; as for `C=CCc1ccc(OC)c(OC)c1`, “inactive”.
In the case of `O=[Si]=O`, the compound was called inactive.
Consider `Cc1cn([C@H]2C=C[C@@H](CO)O2)c(=O)[nH]c1=O`, for which the result was inactive.
As for `CCCCc1nc2cccnc2n1Cc1ccc(-c2ccccc2-c2nnn[nH]2)cc1`, the result was inactive.
On the same count and under the same terms, as for `O=C1O[C@H]([C@H](O)CO)C(O)=C1O`, the entry is “inactive”.

(Values after PubChem BioAssay (EPA / NIEHS).)
